PubChem BioAssay (Tox21)
Values without a mark were called inactive. Records with an inconclusive call do not appear. Entries that show only a call come without a potency. The source made the active and inactive calls. Unless noted, calls come from the whole dose curve; as a rule, active = well fitted curve in the direction sought with a large enough effect in the repeat runs; inconclusive = weak or mixed curves; inactive = no such curve, though single readings can be large; an effect the other way counts as inactive or inconclusive.

Experiments:
[1] = A CellTox Green Cytotoxicity Assay to monitor cytotoxicity in HepG2 cells - 0 hour (AID 1224882); note: nearly all actives have a fitted effect of over 35% in size
Summary of the method: (§1)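 Nonlytic assay: viable cells exclude the dye, so fluorescence scales with cell death. HepG2 at 600 cells/well, compounds added after 5 h, signal read across 40 h.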

[2] = A CellTox Green Cytotoxicity Assay to monitor cytotoxicity in HepG2 cells - 32 hour (AID 1224883); note: nearly all actives have a fitted effect of over 50% in size
Summary of the method: as §1

[3] = A CellTox Green Cytotoxicity Assay to monitor cytotoxicity in HEK293 cells - 8 hour (AID 1224884); note: nearly all actives have a fitted effect of over 35% in size
Summary of the method: (§2)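 Seeding of HEK293 cells together with cytotoxicity dye preceded a 5 h incubation at 37 C/5% CO2. Test compounds in DMSO were then added and fluorescence monitored across 40 h.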

[4] = qHTS RealTime-Glo MT Cell Viability Assay in HepG2 cells - 16 hour (AID 1224885); note: nearly all actives have a fitted effect of over 50% in size
Summary of the method: (§3)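 Real-time, nonlytic viability: 600 HepG2 cells/well mixed with NanoLuc enzyme plus prosubstrate; 5 h settle, compound (DMSO) added by pintool; luminescence monitored over 40 h at 37 C.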

[5] = qHTS RealTime-Glo MT Cell Viability Assay in HEK293 cells - 24 hour (AID 1224886); note: top concentration of the series differs between compounds; nearly all actives have a fitted effect of over 50% in size
Summary of the method: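 Cells + reagent dispensed (600 cells/well, HEK293) → 5 h at 37 C/5% CO2 → 23 nL compound in DMSO pinned → 40 h at 37 C → luminescence read at 0, 8, 16, 24, 32, 40 h.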

[6] = qHTS RealTime-Glo MT Cell Viability Assay in HEK293 cells - 8 hour (AID 1224887); note: nearly all actives have a fitted effect of over 50% in size; note: potency is the fitted concentration of half-maximal effect
Summary of the method: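 Tox21 screen in HEK293 using RealTime-Glo MT chemistry, with cells and reagent co-dispensed. Luminescence proportional to viable cell number was captured at intervals during 40 h compound exposure at 37 C.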

[7] = A CellTox Green Cytotoxicity Assay to monitor cytotoxicity in HEK293 cells - 16 hour (AID 1224888); note: nearly all actives have a fitted effect of over 35% in size
Summary of the method: as §2

[8] = qHTS RealTime-Glo MT Cell Viability Assay in HepG2 cells - 0 hour (AID 1224889); note: nearly all actives have a fitted effect of over 50% in size
Summary of the method: as §3

[9] = A CellTox Green Cytotoxicity Assay to monitor cytotoxicity in HepG2 cells - 8 hour (AID 1224890); note: nearly all actives have a fitted effect of over 45% in size
Summary of the method: as §1

[10] = qHTS assay to identify small molecule antagonists of the estrogen receptor alpha (ER-alpha) signaling pathway using the BG1 cell line in the presence of 0.1 nM 17-beta-estradiol - cell viability counter screen (AID 1259241); note: nearly all actives have a fitted effect of over 40% in size
Summary of the method: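 Cytotoxicity counter-screen: live-cell protease activity measured by fluorescence (30 min reagent step) in the same wells. Cells were VM7Luc4E2 with endogenous ER-alpha and ERE-driven luciferase, treated 22 hr at 37C alongside 0.1 nM 17beta-estradiol final.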

[11] = qHTS assay to identify small molecule antagonists of the androgen receptor (AR) signaling pathway using the MDA cell line in the presence of 0.5 nM R1881 - cell viability counter screen (AID 1259242); note: nearly all actives have a fitted effect of over 45% in size
Summary of the method: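 R1881 at 0.5 nM final stimulated MDA-kb2 cells during 16 hr compound treatment at 37C. Cytotoxicity read: CellTiter-Fluor fluorescence after 30 min.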

[12] = qHTS assay to identify small molecule HDAC inhibitors (AID 1259364); note: potency is the fitted concentration of half-maximal effect;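 note: wild-type HCT-116 cells with endogenous class I/II HDAC activity; nearly all actives have a fitted effect of over 45% in size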
Summary of the method: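 Relative class I and II HDAC activity is taken from the luminogenic signal in HCT-116 cells, with compound exposure 2 hr and reagent development 30 min at room temperature.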

[13] = qHTS assay to identify small molecule agonists of the sonic hedgehog signaling (Shh) pathway - cell viability counter screen (AID 1259366); note: nearly all actives have a fitted effect of over 50% in size
Summary of the method: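 Cytotoxicity counter screen: CellTiter-Fluor reagent added after 23 h compound exposure, then 1 h at 37C and fluorescence read. Cells were 3T3 Gli1-Luc, seeded 2,000 per well and dosed 4 h post-plating.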

[14] = qHTS assay to identify small molecule antagonists of the sonic hedgehog signaling (Shh) pathway - cell viability counter screen (AID 1259367); note: nearly all actives have a fitted effect of over 55% in size
Summary of the method: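 NIH/3T3-derived Gli1-Luc reporter cells, 2,000/well, plated 4 hr before compound addition, then stimulated with conditioned medium for 24 hr at 37C. Viability measured in the same wells by CellTiter-Fluor fluorescence, reagent added at 23 hr for 1 hr.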

[15] = qHTS assay to identify small molecule agonists of the sonic hedgehog signaling (Shh) pathway (AID 1259368; calls by dose curve;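 note: NIH/3T3-derived 3T3Gli1-Luc cells carrying a stable Gli1-driven firefly luciferase reporter; series mostly up to about 92 µM; nearly all actives have a fitted effect of over 15% in size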)
Summary of the method: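 Mouse fibroblast (NIH/3T3) reporter cells with stably integrated Gli1-Luc were treated 24 hr with compound; firefly luciferase luminescence served as the read-out.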

[16] = qHTS assay to identify small molecule antagonists of the sonic hedgehog signaling (Shh) pathway (AID 1259369; calls by dose curve; note: nearly all actives have a fitted effect of over 45% in size)
Summary of the method: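 Conditioned medium drives Shh signalling in 3T3Gli1-Luc cells; compounds in DMSO co-applied, 24hr at 37 C, then luciferase luminescence.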

[17] = biological target: Estrogen receptor (Homo sapiens) (UniProt P03372); assay: qHTS assay to identify small molecule antagonists of the estrogen receptor alpha (ER-alpha) signaling pathway using the BG1 cell line in the presence of 0.1 nM 17-beta-estradiol (AID 1259244); note: nearly all actives have a fitted effect of over 50% in size; note: potency is the fitted concentration of half-maximal effect
Summary of the method: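 VM7Luc4E2; 4xERE-luciferase; 0.1 nM E2 final; 22 h co-incubation, 37C; ONE-Glo luminescence after 30 min at room temperature.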

[18] = qHTS assay to identify small molecule HDAC inhibitors - cell viability counter screen (AID 1259365)
Summary of the method: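 CellTiter-Glo luminescence (30 min, room temperature) reported viability after a 2 h compound exposure at 37 C. Cells: wild-type HCT-116, 1,500 per well, seeded the night before.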

[19] = qHTS assay to identify small molecule phospholipidosis (PLD) inducers (AID 1259344; active = well fitted curve in the direction sought with a large enough effect; an effect the other way counts as inactive or inconclusive)
Summary of the method: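 HepG2 cells, 900/well, treated with compound plus LipidTOX Red for 24 h at 37 C; amiodarone positive and DMSO negative controls. Fixed with paraformaldehyde/Hoechst, then high-content imaging scored LipidTOX pit count and integrated intensity per well and per cell.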

Estrogen receptor (Homo sapiens), sequence (P03372 whole entry, looked up): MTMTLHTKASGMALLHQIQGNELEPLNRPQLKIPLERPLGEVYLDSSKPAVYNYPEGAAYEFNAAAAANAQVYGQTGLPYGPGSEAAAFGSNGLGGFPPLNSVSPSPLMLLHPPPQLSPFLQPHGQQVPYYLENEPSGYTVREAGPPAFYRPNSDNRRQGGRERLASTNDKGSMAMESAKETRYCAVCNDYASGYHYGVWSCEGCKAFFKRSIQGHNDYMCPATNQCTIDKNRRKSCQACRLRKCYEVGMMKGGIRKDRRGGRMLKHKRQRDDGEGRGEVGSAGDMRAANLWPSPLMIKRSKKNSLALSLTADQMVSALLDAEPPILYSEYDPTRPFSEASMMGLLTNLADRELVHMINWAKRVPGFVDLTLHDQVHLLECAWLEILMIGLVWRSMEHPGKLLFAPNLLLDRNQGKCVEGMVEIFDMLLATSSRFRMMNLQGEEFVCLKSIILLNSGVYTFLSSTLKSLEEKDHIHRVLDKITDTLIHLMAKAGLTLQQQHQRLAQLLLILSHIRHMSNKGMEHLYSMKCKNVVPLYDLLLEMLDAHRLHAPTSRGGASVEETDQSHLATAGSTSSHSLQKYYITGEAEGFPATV

| Structure (SMILES) | Potency [1] | Potency [2] | Potency [3] | Potency [4] | Potency [5] | Potency [6] | Potency [7] | Potency [8] | Potency [9] | Potency [10] | Potency [11] | Potency [12] | Potency [13] | Potency [14] | Potency [15] | Potency [16] | Potency [17] | Potency [18] | Potency [19] |
| --- | --- | --- | --- | --- | --- | --- | --- | --- | --- | --- | --- | --- | --- | --- | --- | --- | --- | --- | --- |
| Cc1cc(CCC(=O)OCCOCCOCCOC(=O)CCc2cc(C)c(O)c(C(C)(C)C)c2)cc(C(C)(C)C)c1O | inactive | inactive | inactive | inactive | inactive | 33.8 µM (active) | inactive | inactive | inactive | inactive | inactive | inactive | inactive | inactive | inactive | inactive | – | – | – |
| O=C(O)CCS | inactive | inactive | inactive | inactive | inactive | inactive | inactive | inactive | inactive | – | inactive | inactive | inactive | inactive | inactive | inactive | inactive | inactive | – |
| CCCCCCC(O)CCCCCCCCCCC(=O)OC (stereo not given) | inactive | inactive | inactive | inactive | inactive | inactive | inactive | inactive | inactive | inactive | – | inactive | inactive | inactive | – | – | – | inactive | – |
| CCCOC(=O)c1c(Cl)c(Cl)c(Cl)c(Cl)c1C(=O)OCCC | inactive | inactive | inactive | inactive | inactive | inactive | inactive | inactive | inactive | inactive | inactive | inactive | inactive | inactive | inactive | inactive | – | – | – |
| Nc1nc(-c2ccc([N+](=O)[O-])cc2)cs1 | inactive | inactive | inactive | inactive | inactive | inactive | inactive | inactive | inactive | – | inactive | 12.3 µM (active) | inactive | inactive | – | – | – | inactive | – |
| CCCCCCCCCCCSCC(=O)O | inactive | inactive | inactive | inactive | inactive | inactive | inactive | inactive | inactive | inactive | – | inactive | inactive | inactive | inactive | – | 54.5 µM (active) | inactive | – |
| CC(C(=O)O)c1ccc(C(=O)c2cccs2)cc1 (stereo not given) | inactive | inactive | inactive | inactive | inactive | inactive | inactive | inactive | inactive | inactive | inactive | 29.8 µM (active) | inactive | inactive | – | inactive | – | – | inactive |
| C=CCOC(=O)COCCC(C)C | inactive | inactive | inactive | inactive | inactive | inactive | inactive | inactive | inactive | – | inactive | inactive | inactive | inactive | inactive | inactive | inactive | – | – |
